# From PubChem
# Compounds with a hit are over-represented: about 2.8% of the library has one in this group of screens.
# bovine MsrA act = bovine methionine sulfoxide reductase A activation; purified bovine MsrA, absorbance read-out; activation, % at 10.6 µM; AID 602163; hit rate 0.3% among 360,000; in the data active = activation above about 7.5%;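 note: 0% = vehicle and 100% = reference activator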
# MsrA inh = inhibits bovine methionine sulfoxide reductase A | inhibition, % at 15.5 µM | hit rate 0.75% among 360,000 | AID 651718 | purified bovine MsrA, absorbance read-out;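 note: 0% = vehicle wells with enzyme and 100% = reference inhibitor wells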
# HGIII-sPLA2 inh = Inhibits HGIII-sPLA2 liposome hydrolysis, primary screen. Q9NZ20. QFRET BODIPY PC-A2 liposome hydrolysis, fluorescence. inhibition, % at 12.2 µM. hit rate 0.56% among 370,000. AID 743126;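 active = inhibition above mean plus 3 SD of compounds lying within the high and low control bounds, cut at about 19% in these data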;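 note: 0% = median of test compound wells and 100% = no enzyme DMSO wells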
# Target sequence (Q9NZ20 whole entry, looked up): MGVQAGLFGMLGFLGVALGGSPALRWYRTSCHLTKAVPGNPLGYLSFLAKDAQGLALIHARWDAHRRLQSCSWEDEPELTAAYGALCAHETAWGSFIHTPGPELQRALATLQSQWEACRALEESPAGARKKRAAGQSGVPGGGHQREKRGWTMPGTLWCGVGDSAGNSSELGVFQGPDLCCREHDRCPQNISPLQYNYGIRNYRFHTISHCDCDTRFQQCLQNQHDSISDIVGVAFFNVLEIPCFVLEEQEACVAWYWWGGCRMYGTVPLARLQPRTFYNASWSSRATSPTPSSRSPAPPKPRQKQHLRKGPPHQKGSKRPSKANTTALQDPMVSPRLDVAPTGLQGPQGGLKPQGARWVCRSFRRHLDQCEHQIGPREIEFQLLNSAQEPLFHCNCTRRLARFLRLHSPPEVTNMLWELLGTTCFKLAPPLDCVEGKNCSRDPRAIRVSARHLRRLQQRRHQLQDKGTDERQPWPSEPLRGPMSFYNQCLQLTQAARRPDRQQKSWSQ
# rCAG RNA binder = molecules binding r(CAG) RNA repeats; r(CAG) RNA repeat, TO-PRO-1 dye displacement fluorescence; inhibition, % at 3 µM; hit rate 1.3% among 370,000; AID 651821;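 active = inhibition above the plate cutoff, the mean of all test compounds on that plate plus 3 SD, cut at about 35% in these data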;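 note: 0% = DMSO alone and 100% = 100 µM mitoxantrone as full dye displacement; higher means more dye released from RNA so lower well fluorescence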
# MsrA inh confirm = bovine MsrA inhibition, confirmed; shares compounds with MsrA inh; purified bovine MsrA, absorbance read-out; inhibition, % at 15.5 µM; hit rate 41% among 2,300; AID 651822;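 note: coupled to thioredoxin reductase with NADPH and selenocystamine and DMSO as substrate; 0% = vehicle only and 100% = full effect of reference inhibitor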
# Starred values were filed as active, the others as inactive; . = no result shown. Cut-off read from the data, not from the text of the source, unless noted: active = inhibition above about 4.5%; inactive = the rest.
SMILES,bovine MsrA act,MsrA inh,HGIII-sPLA2 inh,rCAG RNA binder,MsrA inh confirm
CCOC(=O)c1cc(C(=O)OCC)c(=O)[nH]c1N1CCCCC1,-5,7.5*,4,-3,3
CC1(C)Cc2c(sc(NC(=O)c3ccco3)c2C(=O)O)CO1,-3,4.7*,15,0,3
CCOc1ccc(C(CC(=O)O)NC(=O)C2c3ccccc3Oc3ccccc32)cc1 (configuration not stated),0,2,-5,15,.
CCOc1ccccc1NC(=S)NC(=O)C1CC1,1,7.4*,-2,0,7.2*
O=C(CC(=O)c1ccccc1)Nc1ccc([N+](=O)[O-])cc1,0,4,-10,14,.
Oc1ccc(C=NNC(=S)Nc2cccnc2)nc1,-3,7.0*,-1,1,5.5*
COc1cc(/C=C2/NC(=O)NC2=O)cc(Br)c1OCc1cccc(C(=O)O)c1,4,5.9*,-10,15,3
COc1ccc(/C=N/NC2=NS(=O)(=O)c3ccccc32)cc1OC,-5,4.8*,0,6,4
O=c1ccc(-c2n[nH]c(=S)n2-c2ccc(F)c(Cl)c2)n[nH]1,2,2,7,2,.
COc1ccc(-n2nc([N+](=O)[O-])c(=NCCCN3CCCC3=O)n2O)cc1,-1,4.8*,2,0,0
COc1ccc(C(=O)/C=C/Nc2cc(C)on2)c(OC)c1,-2,7.4*,-3,1,5.5*
CCN1CCN(c2nc(Nc3ccccc3)nc(N)c2[N+](=O)[O-])CC1,2,4.8*,4,-2,4
Cc1cc(/C=C(/C#N)C(=O)O)c(C)n1-c1cccc2ccccc12,-3,5.7*,-9,30,4.9*
N#Cc1c(C(F)(F)F)cc(-c2cccs2)nc1SCC(=O)O,-2,2,1,6,.
CCc1ccc2c(c1)C1(SC(NC(C)=O)=NN1C(C)=O)C(=O)N2C(C)C (configuration not stated),-3,0,3,-6,.
O=C(O)CCCC(=O)Nc1ccc(N=Nc2ccccc2)cc1,0,6.6*,0,7,3
CCC(=O)/C=C1/Sc2ccc(OC)cc2N1CC,-3,4.7*,6,-2,3
O=C(N/N=C/C(Cl)=C/c1ccccc1)c1ccco1,-7,8.5*,2,9,6.6*
COC(=O)c1ccc(Sc2ccc(C)cc2)c(N)c1,-5,0,2,-2,.
O=c1oc2ccccc2c2c1cnc1ccccc12,-2,16*,-3,1,15*
Cc1ccccc1Oc1ncccc1C(=O)/C(C#N)=C/N(C)C,-1,2,-1,1,.
Cc1nnc(C)n1/N=C/c1ccc(-c2ccccc2Cl)o1,-3,5.2*,8,-1,4.9*
Cc1cccc(NC(=O)/C(C#N)=C\c2cc(C)n(-c3ccc(C(=O)O)cc3)c2C)c1,-4,4.7*,-15,26,4
COc1ccc(CC(N)c2csc(NC(=O)Nc3cc(OC)ccc3OC)n2)cc1 (configuration not stated),-2,1,19,13,.
COc1cc(/C=N/NC(=O)c2ccc3c(c2)OCCO3)cc(Cl)c1O,-9,6.0*,3,6,5.0*
SMILES,bovine MsrA act,MsrA inh,HGIII-sPLA2 inh,rCAG RNA binder,MsrA inh confirm
COCCn1c(SCC(=O)Nc2ccc3c(c2)OCCO3)nc2c(c1=O)SC(C)C2 (configuration not stated),-11,5.2*,12,1,2
Cc1ccc(NC(=O)C2CCCC2)cc1Cl,-5,0,-2,-3,.
CCC(=O)Nc1ccc(C(=O)N/N=C/c2c(C)[nH]c3ccccc23)cc1,-4,6.5*,-1,3,4.9*
COc1ccc(C(=O)/C=C/c2ccc(O)cc2)cc1,-2,5.0*,-3,3,4
Cc1ccc2nc(C3CCCCC3)c(Cc3cccc(Cl)c3)n2c1,-1,2,5,2,.
COc1ccccc1NC(=O)CCNS(=O)(=O)c1ccc2[nH]c(=O)oc2c1,-1,-1,-6,5,.
CCc1ccc(NC(=O)CSc2nc3ccsc3c(=O)n2CCCCCC(=O)O)cc1,-2,-1,1,1,.
O=C(NCCCN1CCOCC1)C1Nc2ccc(OC(F)(F)F)cc2C2C=CCC12 (configuration not stated),-2,0,-6,6,.
CCN(/N=C/c1cccs1)c1cc(=O)n(C)c(=O)[nH]1,-4,7.2*,-3,-2,6.7*
Cn1c2c(c(=O)n(C)c1=O)C(C(F)(F)F)(C(F)(F)F)N=C(c1ccccc1Cl)N2,-3,9.1*,2,0,6.7*
CN1C(C(=O)Nc2ccc(C(=O)O)cc2)=C(O)c2ccccc2S1(=O)=O,-1,2,5,12,.
COc1ccccc1NC(=O)OCC#CCOC(=O)Nc1ccccc1OC,-3,-1,-8,-4,.
O=C(/C=C/c1ccccc1)Nc1ccc2c(c1)OCCO2,-1,-1,4,-4,.
O=C(CCc1c[nH]c2ccccc12)OCc1cccc(C(F)(F)F)c1,-2,0,-79,-5,.
Nc1ccccc1Nc1ccc([N+](=O)[O-])cc1[N+](=O)[O-],-4,17*,14,-1,9.4*
CCC(=O)Nc1ccc(C(=O)n2ccc(C)n2)cc1,-4,2,-4,1,.
CCCCc1nc(SCC(=O)N2CCCC2)c2c(=O)n(C)c(=O)n(C)c2n1,-9,7.5*,2,-12,6.9*
CCC(OC(=O)c1ccco1)C(=O)NCc1ccc(C)cc1 (configuration not stated),-1,0,2,-1,.
O=C(C=Cc1ccccc1)c1cc(Br)ccc1O,-3,0,-19,1,.
COC(=O)c1c(C)c2c(C)cc3ccccn3c-2c1C(=O)OC,-2,4.7*,12,1,3
CCN(CC)C(=O)c1ccccc1NC(=O)c1ccccc1SC,1,-1,0,-3,.
C=CCNC1=C(Cl)C(=O)N(Cc2ccccc2)C1=O,-4,1,-1,3,.
COc1ccc(-n2c(O)cnc2Nc2nc(C)cc(C)n2)cc1OC,-3,15*,7,-3,6.5*
COc1ccc(NC(=O)CSc2nc(O)cc(=O)n2-c2ccccc2OC)cc1,-5,.,.,.,.
O=C(NCc1ccccc1)[C@@H]1CCCN1C(=O)[C@H]1CCCN1C(=O)c1ccccc1F,.,0,3,1,.
SMILES,bovine MsrA act,MsrA inh,HGIII-sPLA2 inh,rCAG RNA binder,MsrA inh confirm
COc1ccccc1-c1nnc(NC(=O)c2ccc(S(=O)(=O)N3CCOCC3)cc2)o1,-3,1,-9,22,.
Cc1cc(F)ccc1S(=O)(=O)Nc1ncnc2sc3c(c12)CCC3,-1,1,-21,33,.
CN(C)c1ccc(-c2sc(Nc3ccccc3)n[n+]2-c2ccc(F)cc2)cc1,0,1,2,7,.
CCC(C)NC(=O)CC(NS(=O)(=O)c1ccc(Cl)cc1)c1ccco1 (configuration not stated),1,-1,-3,-2,.
Cc1c(C(=O)N/N=C/c2ccc(O)cc2)sc(=S)n1C,-6,5.8*,6,6,4.8*
CCC(=O)/C=C1/Sc2ccccc2N1CC,-9,8.2*,-6,7,4
Cc1ccccc1-c1nc(C#N)c(N2CCCCC2)o1,-4,8.4*,-3,-4,8.6*
CCOC(=O)N=S(N)(=O)c1ccc(Cl)cc1 (configuration not stated),-8,1,5,4,.
